Experimental data: PubChem BioAssay (NCATS)
Several values for one entry are separate records, joined by “and”; a condition that tells them apart may be missing. Equal entries are not always repeated. Results filed as inconclusive are left out. Activity calls are given as the source filed them. Calls come from the whole dose curve; as a rule, active = well fitted curve in the direction sought with a large enough effect; inconclusive = small, poorly fitted or top-dose-only effect, or another doubt; inactive = no such curve, though single readings can be large; an effect the other way counts as inactive or inconclusive.

What was measured:
[1] = biological target: Cytochrome P450 3A4 (Homo sapiens) (UniProt P08684); test: qHTS Assay for Inhibitors and Substrates of Cytochrome P450 3A4 (AID 884); note: potency is the fitted concentration of half-maximal effect; nearly all actives have a fitted effect of over 50% in size
Summary of the method: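 Luminescent readout of luciferin produced by CYP3A4 (20 nM) dealkylation of Luciferin-PPXE, 25 uM (its KM). NADPH-driven reaction ran 60 min at RT after 10 min compound preincubation; data scaled to 57 uM ketoconazole as 100% inhibition.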

[2] = biological target: Cytochrome P450 3A4 (Homo sapiens) (UniProt P08684); test: qHTS Assay for Activators of Cytochrome P450 3A4 (AID 885); note: nearly all actives have a fitted effect of over 65% in size
Summary of the method: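 Using 20nM recombinant human CYP3A4 in potassium phosphate (200mM), substrate Luciferin-PPXE at 25uM, luminescent luciferin detection followed a 60-min RT NADPH reaction; data scaled to 57 uM ketoconazole.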

Cytochrome P450 3A4 (Homo sapiens), sequence (P08684 whole entry, looked up): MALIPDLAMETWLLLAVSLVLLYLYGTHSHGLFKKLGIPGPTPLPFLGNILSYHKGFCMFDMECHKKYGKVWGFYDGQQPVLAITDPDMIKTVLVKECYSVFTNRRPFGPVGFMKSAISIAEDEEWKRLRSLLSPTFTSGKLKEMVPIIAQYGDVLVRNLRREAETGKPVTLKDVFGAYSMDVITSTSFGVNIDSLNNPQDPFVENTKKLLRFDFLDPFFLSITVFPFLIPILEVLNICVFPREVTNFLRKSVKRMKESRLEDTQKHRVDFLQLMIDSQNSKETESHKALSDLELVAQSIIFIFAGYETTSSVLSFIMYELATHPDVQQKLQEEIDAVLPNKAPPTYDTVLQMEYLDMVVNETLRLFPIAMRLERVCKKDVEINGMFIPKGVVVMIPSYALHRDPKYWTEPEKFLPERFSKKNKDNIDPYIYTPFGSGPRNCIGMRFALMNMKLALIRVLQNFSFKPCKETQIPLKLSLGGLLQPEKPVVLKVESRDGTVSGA

| Compound | Potency [1] | Potency [2] | activity change, positive = activation [2] |
| --- | --- | --- | --- |
| COC(=O)[C@@H]1C[C@@]2(O)[C@@H](O)[C@@H](O)[C@@H](O)C[C@H]2N1CC(c1ccccc1)c1ccccc1 | 3.16 µM (active) | inactive | – |
| CCC1=C(OC(=O)N(CC)CC)N2C(=O)OC(=NCC(=O)OC)[C@]2(C)[C@H]2C1=CC[C@H]1C(=O)N(C)C(=O)[C@H]12 | 12.6 µM (active) | inactive | – |
| CCC1=C2CC[C@H]3C(=O)N(C)C(=O)[C@H]3[C@H]2[C@@]2(Cc3ccccc3)C(=NCC3CC3)OC(=O)N2C1=O | 5.01 µM (active) | inactive | – |
| N#Cc1ccc(C23CC4(C2)[C@H](CN(Cc2cccnc2)[C@@H]4c2ccccc2)C3c2ccccc2)cc1 (some centres undefined) | 3.98 µM (active) | inactive | – |
| O=C(N/N=C1/C[C@@H](O)[C@@H](O)[C@@H]2[C@@H]3C(=O)N(Cc4ccc5c(c4)OCO5)C(=O)[C@H]3CC[C@@H]12)OCc1ccccc1 | 1.26 µM (active) | – | -74.6% [at 11.4 µM] (inactive) |
| CCC1=C2CC[C@H]3C(=O)N(C)C(=O)[C@H]3[C@H]2[C@@]2(Cc3ccccc3)C(=NCC(=O)OC)OC(=O)N2C1=O | 10 µM (active) | inactive | – |
| CCOC(=O)N/N=C1/C[C@@H](O)[C@@H](O)[C@@H]2[C@@H]3C(=O)N(Cc4ccc5c(c4)OCO5)C(=O)[C@H]3CC[C@@H]12 | 3.98 µM (active) | – | -82.5% [at 11.4 µM] (inactive) |
| CCC1=C2CC[C@H]3C(=O)N(c4ccccc4)C(=O)[C@H]3[C@H]2[C@@]2(Cc3ccccc3)C(=NCCOC)OC(=O)N2C1=O | 7.94 µM (active) | inactive | – |
| CCCNC(=O)OC[C@H]1O[C@@H](CCO/N=C2/[C@H]3O[C@@H]3[C@@H](O)[C@H]3[C@H]2CCn2c(=O)n(-c4ccccc4)c(=O)n23)C=C[C@@H]1Oc1ccc(OC)cc1 | 3.16 µM (active) | – | -85.3% [at 11.4 µM] (inactive) |
| COC(=O)c1cccc(C23CC4(C2)[C@H](CN(Cc2cccnc2)[C@@H]4c2ccccc2)C3c2ccc(C(F)(F)F)cc2)c1 (some centres undefined) | 2.51 µM (active) | inactive | – |
| COC(=O)C/C=C\[C@@H](C)[C@@H](/C=N\O[C@@H](C)c1cn([C@H](CO)Cc2ccccc2)nn1)OC | 3.98 µM (active) | – | -56.1% [at 11.4 µM] (inactive) and -71.3% [at 11.4 µM] (inactive) |
| CCC1=C(OC(=O)N(CC)CC)N2C(=O)OC(=NCc3ccccc3)[C@]2(C)[C@H]2C1=CC[C@H]1C(=O)N(c3ccccc3)C(=O)[C@H]12 | 2.51 µM (active) | inactive | – |
| CCC1=C(OC(=O)N(CC)CC)N2C(=O)OC(=NCCc3c[nH]c4ccccc34)[C@]2(Cc2ccccc2)[C@H]2C1=CC[C@H]1C(=O)NC(=O)[C@H]12 | 2 µM (active) | inactive | – |
| FC(F)(F)c1ccc(C2[C@H]3CN(Cc4cccnc4)[C@H](c4ccccc4)C34CC2(c2cccnc2)C4)cc1 (some centres undefined) | 2 µM (active) | inactive | – |
| CCC1=C2CC[C@H]3C(=O)N(c4ccccc4)C(=O)[C@H]3[C@H]2[C@@]2(C)C(=NCc3ccccc3)OC(=O)N2C1=O | 3.98 µM (active) | inactive | – |
| CCOC(c1cc(OC)cc([N+](=O)[O-])c1OC)C(C)C(OC)[C@@H](C)/C=C/CC(=O)OC (some centres undefined) | 3.98 µM (active) | – | -78.6% [at 11.4 µM] (inactive) |
| C#CCCCO/N=C1/C[C@@H](O)[C@@H](O)[C@@H]2[C@@H]3C(=O)N(Cc4ccccc4)C(=O)[C@H]3CC[C@H]12 | 3.98 µM (active) | – | -103% [at 11.4 µM] (inactive) |
| CCC1=C(OC(=O)N(CC)CC)N2C(=O)OC(=NCC(=O)OC)[C@]2(Cc2ccccc2)[C@H]2C1=CC[C@H]1C(=O)N(CC(=O)OC)C(=O)[C@H]12 | 5.01 µM (active) | inactive | – |
| CC1(C)CC(=O)c2c(oc3cc4c(cc23)OCO4)C1 | 3.98 µM (active) | inactive | – |
| CNC1=C(Br)C(=O)c2ccncc2C1=O | 1.26 µM (active) | inactive | – |
| COC(=O)C/C=C\[C@@H](C)[C@@H](/C=N\O[C@@H](C)CN1CCCCc2nc(C)c(C)cc21)NS(=O)(=O)c1ccc(C)cc1 | 3.98 µM (active) | – | -78.5% [at 11.4 µM] (inactive) |
| C/C(CCN1CCc2nc(-c3ccccc3)c(-c3ccccc3)cc2C1)=N\OC[C@@H](O)COCc1ccco1 | 3.16 µM (active) | – | -86.5% [at 11.4 µM] (inactive) |
